Source: PubChem (Broad Institute)
DENV2 CPE = protects cells from dengue virus 2 cytopathic effect; CPE inhibition, % at 9.99 µM; AID 651640; DENV2-infected cells, cytopathic effect rescue, plate reader; 1.7% of 350,000 active; in the data active means CPE inhibition above about 20%, passing the limit was not always enough; tested in BHK-21 cells;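 further: 0% = median of neutral control wells and 100% = median of positive control wells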
GSIS activator = primary screen for activators of insulin secretion dependent on glucose, INS-1E cells, GLuc reporter luminescence | activation, % at 16.6 µM | 0.61% of 370,000 active | INS-1E GLuc reporter insulin secretion, 2-3 h;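 active means lowest replicate activation of at least 40%, so every replicate reaches that level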;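 further: 0% = median of neutral control wells and 100% = median of IBMX positive control wells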
ERAP1 inh = ERAP1 (human) enzyme inhibition; inhibition, % at 10.7 µM; AID 652197; recombinant ERAP1, Leu-AMC fluorescence, 60 min; 0.15% of 340,000 active;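 active means mean replicate inhibition of at least 30%, or all replicates individually reaching that 30% level; inactive means mean below 30% and not every replicate reaching it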;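 further: 0% = neutral control wells and 100% = L-leucinethiol positive control wells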
Target sequence (Q9NZ08 whole entry, looked up): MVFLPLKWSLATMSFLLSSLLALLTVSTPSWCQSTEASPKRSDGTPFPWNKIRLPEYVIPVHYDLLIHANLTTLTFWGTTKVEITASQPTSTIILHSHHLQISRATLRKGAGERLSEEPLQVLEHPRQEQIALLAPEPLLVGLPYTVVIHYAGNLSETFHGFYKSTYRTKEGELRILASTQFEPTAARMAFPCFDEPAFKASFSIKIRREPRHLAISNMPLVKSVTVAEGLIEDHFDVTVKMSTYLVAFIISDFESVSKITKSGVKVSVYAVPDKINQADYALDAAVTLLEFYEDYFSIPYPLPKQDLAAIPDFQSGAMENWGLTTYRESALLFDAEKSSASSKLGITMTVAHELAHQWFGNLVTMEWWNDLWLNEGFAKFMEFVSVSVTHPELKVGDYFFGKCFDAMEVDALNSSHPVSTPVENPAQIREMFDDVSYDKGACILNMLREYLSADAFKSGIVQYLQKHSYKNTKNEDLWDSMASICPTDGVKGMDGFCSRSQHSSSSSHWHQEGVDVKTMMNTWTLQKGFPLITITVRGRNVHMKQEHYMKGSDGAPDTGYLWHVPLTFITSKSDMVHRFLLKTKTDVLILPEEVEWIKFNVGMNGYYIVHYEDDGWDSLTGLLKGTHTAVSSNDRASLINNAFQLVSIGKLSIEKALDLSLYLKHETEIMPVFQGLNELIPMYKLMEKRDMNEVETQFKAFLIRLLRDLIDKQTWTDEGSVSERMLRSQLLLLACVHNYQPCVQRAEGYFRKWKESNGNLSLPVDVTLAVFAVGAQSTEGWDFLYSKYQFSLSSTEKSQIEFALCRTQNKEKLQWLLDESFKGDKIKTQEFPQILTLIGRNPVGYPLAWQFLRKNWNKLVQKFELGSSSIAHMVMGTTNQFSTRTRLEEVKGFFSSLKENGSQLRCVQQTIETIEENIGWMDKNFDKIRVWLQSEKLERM
CaV13 FRET inh = Primary screen for inhibitors of IQ motif and Ca2+-dependent inactivation inhibitor domain binding in CACNA1D, Förster resonance energy transfer in living cells, …; HEK cells, CFP/YFP FRET ICDI-IQ, plate reader, 10 min; percent FRET-ratio fall versus neutral wells; inhibition, % at 12.3 µM; 0.098% of 340,000 active; AID 743397;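 active means mean replicate inhibition of at least 30% and at least 1% of replicates passing that level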;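 further: 0% = median of the neutral control wells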
rRNA inh HTS = inhibits bacterial ribosomal RNA function over humanized ribosomes; E. coli WT GFP vs humanized-ribosome RFP mutants, fluorescence, 24 h; active compounds read low; DMSO median 0, no signal -100; GFP signal change (wild-type ribosome), % (no concentration beside the values); 1.6% of 350,000 active; AID 720706;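 active means significant combined selectivity score with lowered wild-type GFP, culture density cut under 30%, mutant RFP and density less affected; inactive means any of these conditions unmet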
PGC1a acetyl inh = modulators of PGC1a acetylation; U2OS PGC1a acetylation, AlphaScreen anti-acetyl-lysine; with virally co-expressed GCN5 acetyltransferase; inhibition, % at 15.6 µM; 0.17% of 350,000 active; AID 651687;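 active means every replicate shows inhibition of at least 40%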;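 further: 0% = neutral control wells and 100% = positive control wells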
The depositor's hits bear a star; ? = inconclusive; · = no result shown. A selection: hits, their analogues and other compounds. The true share with any hit is near 3.2%.

SMILES | DENV2 CPE | GSIS activator | ERAP1 inh | CaV13 FRET inh | rRNA inh HTS | PGC1a acetyl inh
Cc1noc(C)c1S(=O)(=O)N(C)C[C@@H]1OCCCC[C@@H](C)Oc2ccc(NS(=O)(=O)c3ccc(Cl)cc3)cc2C(=O)N([C@@H](C)CO)C[C@H]1C | 36* | -17 | 2 | · | -4 | -18
COc1ccc2nc(N3C(=O)C(O)=C(C(=O)c4ccco4)C3c3ccc(C)o3)sc2c1 (stereo not drawn) | -2 | -34 | 7 | -10 | -5 | ·
COc1ccc(C2NC(=O)NC(C)=C2C(=O)Nc2cccc(C)c2C)cc1 (stereo not drawn) | 60* | · | 2 | -5 | 5 | -3
CC(=O)NC(c1cccc(F)c1)c1nc(-c2cccc(C(C)C)c2)cs1 (stereo not drawn) | 9 | -25 | -2 | -6 | -12 | 100*
CSc1nc(C(=O)N2CCCC(C(=O)c3ccc(Cl)cc3)C2)cs1 (stereo not drawn) | 0 | -19 | 13 | -4 | -31* | ·
C[C@H]1CCCCO[C@H](CN(C)CC2CCCCC2)[C@@H](C)CN([C@@H](C)CO)C(=O)c2cc(NC(=O)Nc3ccc4c(c3)OCO4)ccc2O1 | 5 | -23 | -6 | · | -20 | -42
C[C@H](CO)N1C[C@H](C)[C@@H](CN(C)S(=O)(=O)c2cccs2)Oc2ccc(NC(=O)CCCN(C)C)cc2CC1=O | ? | -2 | · | · | 3 | 6
O=C(O)CCCCCCCCc1cn(CCc2c[nH]c3ccccc23)nn1 | 21* | -42 | -11 | -10 | -9 | -4
COC(=O)c1ccc(/C=C(/NC(=O)c2ccccc2)C(=O)N2CCOCC2)cc1 | 2 | 20 | -5 | -3 | 9 | -4
CC(C)[C@H]1C(=O)N[C@@H](c2ccc3c(c2)OCO3)CC=CC[C@H](C)Oc2ccccc2C(=O)N1C (mixture of isomers) | · | -8 | · | · | -3 | ·
C#CCN(C[C@@H]1[C@@H](OC(=O)NCc2ccc(OC)c(OC)c2)[C@@H](OC(=O)NCc2ccc(OC)c(OC)c2)Cn2c(=O)ccc(=O)n21)S(=O)(=O)c1ccc(C)cc1 | 5 | -5 | 3 | -7 | -1 | 1
CN(C)CCCNC(CC(=O)Nc1cccc([N+](=O)[O-])c1)C(=O)O (stereo not drawn) | 48* | -5 | -2 | -5 | 13 | -7
CCCN(CC1CC1)C(=O)CSc1ncnc2sccc12 | · | 5 | 6 | -3 | -18* | 0
CCn1c2c(c(=N)c3c1CCC3)CCC2 | 1 | 8 | 6 | -6 | 1 | ·
C[C@H](CO)N1C[C@H](C)[C@H](CN(C)C(=O)C2CCCCC2)OCCCC[C@H](C)Oc2ccc(NC(=O)CCC(F)(F)F)cc2C1=O | 0 | -12 | -2 | · | -3 | 12
COc1ccc(NC(=O)Nc2ccc3c(c2)C(=O)N(C)C[C@@H](OC)[C@@H](C)CN[C@@H](C)CO3)cc1 | · | -4 | · | · | 1 | -7
CCC(CO)Oc1cc(NCc2cccc(F)c2)c2ncn(C(C)C)c2c1 (stereo not drawn) | 118* | -9 | · | -12 | 2 | ·
CCOC(=O)N1CCN(S(=O)(=O)c2ccc3c4c(cccc24)C(=O)N3)CC1 | -1 | 42* | 0 | -11 | 5 | ·
COCC(=O)Nc1ccc2c(c1)[C@H]1C[C@H](CC(=O)NCc3ccc(Cl)cc3)O[C@H](CO)[C@H]1O2 | ? | 6 | · | · | -3 | 9
CCOc1ccc(Nc2oc(-c3ccc(Cl)cc3)nc2C#N)cc1 | · | 73* | · | · | · | -62
Cn1cc(CNCc2cn(C)nc2-c2ccc(C3CCCCC3)cc2)cn1 | 2 | -33 | 3 | -6 | -20* | -4
CC(=O)N1CC2(C1)[C@H](c1ccccc1)[C@@H](CO)N2CC1CCOCC1 | 61* | -1 | -2 | · | -1 | 4
Cc1cccnc1 | 21* | 12 | -5 | · | 2 | -3
Cc1ccc(-n2c(-c3ccccc3)n[nH]c2=S)c(C)c1 | 11 | 18 | 2 | -20 | 0 | 4
N/C(=N\OC(=O)Cc1ccc(Cl)cc1)c1ccncc1 | 3 | 5 | 1 | -3 | -22* | 17
SMILES | DENV2 CPE | GSIS activator | ERAP1 inh | CaV13 FRET inh | rRNA inh HTS | PGC1a acetyl inh
COc1ccc(NC(=O)Nc2ccc3c(c2)[C@H]2C[C@H](CC(=O)NCc4ccncc4)O[C@@H](CO)[C@H]2O3)cc1 | ? | 6 | -4 | · | 0 | 3
COc1ccc(CNC(=O)C[C@H]2C=C[C@@H](NC(=O)CN(C)C)[C@@H](CO)O2)cc1 | 1 | -7 | 1 | · | -1 | 2
C[C@H]1CN([C@@H](C)CO)S(=O)(=O)c2ccc(C#CC3(O)CCCC3)cc2O[C@@H]1CN(C)C(=O)c1ccncc1 | -6 | 16 | -4 | · | 0 | 6
O=C1NC(=S)NC1=Cc1ccc(Cl)cc1Cl | -11 | · | 1 | -5 | -25* | 4
O=C1c2ccccc2NC(c2ccc(Br)s2)N1O (stereo not drawn) | 53* | · | 0 | -4 | -47 | ·
Cc1oc2c(CN3CCCCC3)c(O)ccc2c(=O)c1-c1ccc(Br)cc1 | -5 | -10 | -4 | -18 | 10 | ·
COc1cc(C2NC(=O)NC(C)=C2C(=O)Nc2cccc(C)c2C)cc(OC)c1OC (stereo not drawn) | · | · | · | -4 | · | -16
CNC(=O)C[C@@H]1CC[C@H]2[C@@H](COc3ccc(NC(=O)c4ccc(OC)cc4)cc3C(=O)N2C)O1 | 64* | -3 | 0 | · | 2 | 9
COc1cc([N+](=O)[O-])cc(/C=N\NC(=O)C2COc3ccccc3O2)c1O (stereo not drawn) | 19 | -20 | 6 | -3 | -20* | ·
C/C=C/c1cnc2c(c1)C(=O)N([C@@H](C)CO)C[C@@H](C)[C@H](CN(C)Cc1ccncc1)O2 | -7 | 3 | 1 | · | 10 | ·
